Test results published in PubChem BioAssay AID651965 (National Center for Advancing Translational Sciences (NCATS), 2013).
About 6,400 (1.9%) of roughly 340,000 compounds were called active. Not shown: some 4% with an inconclusive outcome. Shown is part of a subset that was picked to be rich in actives. A number with no mark means an inactive call. Calls follow the shape of the dose curve; as a rule, active = well fitted falling curve with a large enough effect; inconclusive = small, poorly fitted or top-dose-only effect; inactive = no such curve, though single readings can be large or run the other way.

target: ATP-dependent Clp protease proteolytic subunit (Bacillus subtilis (strain 168)) (UniProt P80244); experiment: qHTS Assay for Activators of ClpP; also: the source files actives as falling curves though it sought activators and does not explain the sign; nearly all actives have a fitted effect of over 65% in size; settings: purified B. subtilis ClpP, FRET peptide cleavage, 20 min; series mostly up to 57.5 µM; activity change, negative = active: at the top concentration
Outline: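 FRET quenching reversal measured ClpP activation: 10 microg/mL B. subtilis ClpP at pH 8 with the FRET-FV decapeptide, read at 430 nm after 320 nm excitation. The 20-min minus 0-min signal was scaled between DMSO/no-enzyme wells and ADEP (5.8 microM final).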
Potency is read from the fitted curve at half-maximal effect.

Chain of ATP-dependent Clp protease proteolytic subunit (Bacillus subtilis (strain 168)) (P80244 whole entry, looked up): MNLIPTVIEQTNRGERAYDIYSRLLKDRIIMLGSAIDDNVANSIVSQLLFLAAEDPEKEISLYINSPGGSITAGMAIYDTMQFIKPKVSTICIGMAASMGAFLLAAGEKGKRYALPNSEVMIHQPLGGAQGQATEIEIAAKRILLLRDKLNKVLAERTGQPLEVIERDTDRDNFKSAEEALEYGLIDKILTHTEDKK

Structure (SMILES) | activity change, negative = active [%] | Potency
O=C1O/C(=C\c2ccc(O)cc2)C(O)=C1c1ccc(O)cc1 | -2.31 | 
CC(C)c1ccc(Cn2c(COc3ccccc3)nc3ccccc32)cc1 | -6.11 | 
CC(=O)Nc1cccc(Nc2ccc(C#N)cc2)c1 | -22.8 | 
Cc1c(C(=O)NCc2ccc(C#N)cc2)sc(=O)n1Cc1ccc(C(=O)N(C)C)cc1 | 1.14 | 
COc1cccc(-c2cnc3c(NC(C)=O)cc(-c4cc(F)ccc4OC)cn23)c1 | -4.6 | 
CCc1nnc(SCC(=O)Nc2cc(OC)ccc2OC)nc1CC | 0.955 | 
CCCCNC(=O)Cn1c(SCc2cccc(Cl)c2)nc2ccncc21 | -5.3 | 
CC1(C(=O)NCc2ccc3c(c2)OCO3)CCN1C(=O)Cc1cccs1 (centres undefined) | -0.503 | 
COc1ccccc1-c1sc2ccccc2c1C#CC1(O)CCCCC1 | -0.0591 | 
Cc1ccc(-c2cnc(NCc3ccc(C(C)C)cc3)n2C)cc1 |  | 28.2 µM (active)
N#Cc1ccc[n+](CC(=O)c2ccc(O)c(O)c2)c1 | -0.287 | 
Cc1ccc(Nc2ccc(C(N)=O)cc2[N+](=O)[O-])cc1 |  | 12.6 µM (active)
O=C(NCc1ccc2c(c1)OCO2)c1c(O)nc2sccn2c1=O | -1.8 | 
CN(C(=O)COC(=O)Cc1ccccc1[N+](=O)[O-])C1CCS(=O)(=O)C1 (centres undefined) | -1.32 | 
CCCCc1c(-c2ccc(Br)cc2)ncn1CCc1ccccc1OC | 1.63 | 
Cc1ccc(OCC(=O)Nn2cnc3ccccc32)cc1 | 1.25 | 
O=C(Nc1ccc(Cl)cc1)c1csc([C@@H]2O[C@H](CO)[C@H](O)[C@H](O)[C@H]2O)n1 | 2.06 | 
CC(=O)Nc1ccc(NC(=O)CN2CCCC(C)C2)c(Cl)c1 (centres undefined) | -3.9 | 
Cc1cc(C)c2cc(C#N)c(N3CCNCC3)nc2c1 | -26 | 
Fc1cc(F)c2nc(Nc3nc4c(F)cccc4s3)sc2c1 |  | 3.55 µM (active)
CN1OC[C@@H]2CN(C(=O)C(C)(C)C)[C@H](c3ccc(-n4ccnc4)cc3)C[C@@H]21 | -0.0839 | 
CN1CCN(C(=O)c2ccc(-c3cc4nc(NCc5cccnc5)n(C)c(=O)c4s3)cc2)CC1 | 4.86 | 
COc1ccc(C(=O)NCC2CCCO2)cc1S(=O)(=O)NCc1ccc(Cl)cc1 (centres undefined) | -4.36 | 
Cc1cccc(C)c1NC(=O)C(c1cccc(F)c1)N1CCN(C)CC1 (centres undefined) | -0.808 | 
COc1ccccc1CC(=O)Nc1ccc([N+](=O)[O-])cc1OC |  | 7.08 µM (active)

Structure (SMILES) | activity change, negative = active [%] | Potency
O=C(O)c1ccc(CSc2nc3cccnc3n2Cc2cccc(F)c2)cc1 |  | 31.6 µM (active)
COc1ccc(CC(N)c2csc(NC(=O)Cc3ccccc3)n2)cc1 (centres undefined) | -0.24 | 
CCCCC(CCCC)c1ccc(C=Nc2ccc(/C=C/c3ccnc4ccccc34)cc2)cc1 | -3.34 | 
O=C(NCc1ccc(F)cc1)c1ccc(Cn2c(SCc3ccc(F)cc3)nc3cccnc32)cc1 |  | 28.2 µM (active)
CCOC(=O)C1=C(N)N(c2ccc(C)cc2)C2=C(C(=O)CCC2)C1c1cccs1 (centres undefined) | -0.469 | 
CCOc1ccc(NC(=O)c2ncoc2-c2ccco2)cc1 | -2.31 | 
Cc1ccccc1OCC(=O)N(Cc1cccc(F)c1)C1CCS(=O)(=O)C1 (centres undefined) | -1.22 | 
N#Cc1ccccc1-n1c(N)c(C(=O)N2CCCC2)sc1=S | -4.07 | 
NS(=O)(=O)c1ccc(NC(=O)CSc2nnc3c(n2)[nH]c2ccccc23)cc1 | 1.35 | 
COc1cccc(C2C(C(=O)Nc3ccc(C)cc3C)=C(C)Nc3c(C(=O)Nc4ccccc4)cnn32)c1 (centres undefined) | -27.6 | 
CC1(C)CC(=O)c2cc(OCC(=O)NCC3CCCO3)ccc2O1 (centres undefined) |  | 11.2 µM (active)
O=S(=O)(c1ccc(F)cc1)N1CC=C(c2ccccc2)CC1 | 0.167 | 
COc1cc(Cn2c3ccc(NC(=O)CC(C)c4ccccc4)cc3c(=O)n2C)ccc1F (centres undefined) | 4.54 | 
O=C(Nc1ccc(-c2nnc(-c3ccccc3)o2)cc1)C1CCCO1 (centres undefined) |  | 12.6 µM (active)
Cc1cn([C@H]2C[C@H](O)[C@@H](/C=C/C(=O)NCCCc3ccccc3)O2)c(=O)[nH]c1=O | -2.25 | 
CN(Cc1ccccc1)C(=O)CCC1CCN(C(=O)c2ccco2)CC1 | 1.04 | 
CN(CCOc1ccccc1)C(=O)c1cc(-c2ccco2)nc2ccccc12 | 4.34 | 
COc1ccc(C(C#N)=C2C=CC(=NO)c3ccccc32)cc1 | 1.66 | 
O=C(NCCCN1CCOCC1)c1cn(-c2ccccc2)nc1-c1ccc(F)cc1 | -21.8 | 
COc1ccc(CCc2nc(-c3cccs3)no2)cc1 | -0.0517 | 
COc1cc2cc(CN(CCN3CCCC3)C(=O)Nc3ccccc3Cl)c(=O)[nH]c2cc1OC |  | 3.16 µM (active)
C#CCN(C[C@@H]1[C@@H](OC(=O)NC2CC2)[C@@H](OC(=O)NC2CC2)Cn2c(=O)ccc(=O)n21)S(=O)(=O)c1ccc(C)cc1 | -0.219 | 
CCOC(=O)N(C)c1c(CC)nc2c(OCc3ccccc3C(=O)OC)cccn12 | -2.46 | 
CC1(C(=O)NS(=O)(=O)c2ccc(C#N)cc2)CCN1C(=O)c1ccc(C2CCCCC2)cc1 (centres undefined) | -4.45 | 
Cc1nn(-c2nc(-c3ccccc3)cc(C(F)(F)F)n2)c(C)c1Cl | -2.43 | 

Structure (SMILES) | activity change, negative = active [%] | Potency
c1ccc(-c2cc(-c3ccccc3)[nH]n2)cc1 | -3.14 | 
COc1ccc(-c2cc(C(=O)NCCCN3CCCC3=O)c3ccccc3n2)cc1OC | -6.41 | 
CC(=O)N1CCN(c2ccc(NCc3ccc(C(C)C)cc3)cc2)CC1 | -2.79 | 
O=C(OCc1ccccc1)N1CCC2CC1c1ccc(-c3ccc4c(c3)OCO4)cc12 (centres undefined) | -29.7 | 
Cc1cc2nc(-c3ccc(F)cc3)c(Cc3ccsc3)n2c(C)c1Br | -3.99 | 
CCc1ccc(OCCCn2c(CCCNC(=O)C3CCCCC3)nc3ccccc32)cc1 | 1.41 | 
CC(C)(C)C1CCC(NC(=O)c2cnn3c2NC(=C2CC2)C=C3C(F)F)CC1 (centres undefined) | -13.2 | 
COc1c(C)cc(C(O)c2ncc(-c3cccc(C(F)(F)F)c3)[nH]2)cc1C (centres undefined) | -7.79 | 
O=c1cc(CN2CCCCCCC2)c2c(ccc3ccccc32)o1 | 5.01 | 
O=C(CCC1CCCN(C(=O)c2ccc(F)c(F)c2)C1)N1CCN(c2ccccn2)CC1 (centres undefined) |  | 17.8 µM (active)
CCOc1ccc2[nH]c(=O)c(C(c3nnnn3CCOC)N3CCOCC3)cc2c1 (centres undefined) |  | 15.8 µM (active)
C#Cc1cc(N2CCN(C(=O)c3ccoc3)CC2)n2nc(-c3cccc(Cl)c3)cc2n1 | 4.21 | 
CCCCNC(=O)C[C@@H]1C[C@@]2(C(=O)OCC)CCC=C2N(Cc2cccc3ccccc23)C1=O | 0.695 | 
Cc1cc(C)cc(C(=O)NCCN2CCOCC2)c1 | 0.816 | 
CCN(CC(=O)Nc1ccccc1OC)C(=O)Cn1cnc2ccccc2c1=O | 0.736 | 
CCOc1ccccc1Nc1ccc(C(=O)O)cc1[N+](=O)[O-] | -0.992 | 
CC1(C(=O)Nc2ccccc2Br)CCN1C(=O)CC1CC1 (centres undefined) | -0.604 | 
COc1ccc(-c2cc(NC=O)c3ncc(-c4ccccc4)n3c2)cc1OC | -27.2 | 
COC(=O)Cn1c(=NC(=O)c2cc(OC)c(OC)c(OC)c2)sc2cc(OC)ccc21 |  | 2.82 µM (active)
O=c1cc(O)nc(SCc2ccccc2Cl)[nH]1 |  | 28.2 µM (active)
NCCCNC(=S)NCCCN(Cc1ccc(Cl)cc1)c1ccc(Br)cn1 | -0.884 | 
COc1ccc(CCN(Cc2cc3cccc(C)c3[nH]c2=O)C(=O)N2CCCC2)cc1OC | -26.6 | 
CN1C(=O)c2ccc(NC(=O)C3CCCCC3)cc2C1=O |  | 31.6 µM (active)
CC1CCN(C(=O)COC(=O)c2cc(=O)[nH]c3ccccc23)CC1 | -5.9 | 
CCCOc1ccc(F)cc1-c1cc(C(=O)Nc2ccc(F)c(Cl)c2)[nH]n1 | -24.4 | 

Structure (SMILES) | activity change, negative = active [%] | Potency
CC1=C(C(=O)N(C(C)C)C(C)C)CC(CC(=O)NCCCCc2ccccc2)C(=O)N1CCC1=CCCCC1 (centres undefined) | -0.51 | 
COc1ccc(OCC(=O)Nc2nnc(-c3ccco3)s2)cc1 | 0.126 | 
Cc1ccc(Cc2c(-c3ccc(C)cc3)nc3c4ccccc4ccn23)cc1 | -5.5 | 
Cc1nc2ccccc2nc1CC(O)(c1ccccc1)c1ccccc1 | 1.05 | 
COCCn1c(=O)[nH]c2cc(C(=O)NCc3cccnc3)ccc2c1=O |  | 28.2 µM (active)
COc1ccc(C2=Nc3ccccc3NC(=O)C2N(C(=O)c2cc3ccccc3[nH]2)c2ccccc2)cc1 (centres undefined) | -17.4 | 
CCOC(=O)C1=CC[C@@H](c2ccncc2)N(S(=O)(=O)c2ccc(C)cc2)C1 | 0.521 | 
Cc1cc(C)n2c(Nc3c(C)cccc3C)c(CCc3ccccc3)nc2n1 | -7.95 | 
Cc1cc(=O)oc2cc(OC(C)C(=O)Nc3ccc(N4CCOCC4)cc3)ccc12 (centres undefined) | -12.2 | 
CC1(C(=O)Nc2cccc3cccnc23)CCN1C(=O)CCC1CCCC1 (centres undefined) | -4.78 | 
Cc1[nH]c2ccccc2c1C(=O)CN1CCCC(C)C1 (centres undefined) | 0.916 | 
CCN1CCCC1Cn1cnc2c([nH]c3cc(OC)ccc32)c1=O (centres undefined) | -28.6 | 
COc1ccc(-c2ccnc(SCC(=O)N3CCOCC3)n2)cc1 |  | 15.8 µM (active)
COc1ccc(C2=CC(c3ccccc3Cl)n3nc(-c4ccc(Cl)cc4)nc3N2)cc1 (centres undefined) | -22.6 | 
O=C(NCc1ccc(Cl)cc1)c1cc2c(nc3sccn32)s1 |  | 31.6 µM (active)
CCOC(=O)c1c(NC(=O)c2cc(-c3ccc(Cl)cc3)on2)sc2c1CCCC2 | 0.147 | 
O=C(O)C1=C/C(=C/C=[N+]2c3cc(O)c(O[C@H]4OC(CO)[C@@H](O)[C@@H](O)[C@@H]4O)cc3C[C@@H]2C(=O)[O-])C[C@H](C(=O)O)N1 (some centres undefined) | -1.44 | 
O=C(Nc1cccc(-c2nnc(-c3ccccc3)o2)c1)C1CCCO1 (centres undefined) | -11.2 | 
Cc1ccc(NC(=O)Nc2nnc(-c3ccncc3)s2)cc1 | -17.4 | 
Cc1ccccc1N1CCN(CCCOc2ccc3c(C)cc(=O)oc3c2)CC1 |  | 35.5 µM (active)
Cc1nnc(SCC(=O)NCCOc2ccc(Cl)cc2)n1-c1ccccc1 | -4.45 | 
CN1CCc2c(sc3c2c(NCc2ccco2)nc2nnnn23)C1 |  | 17.8 µM (active)
Nc1nc2c(Br)ccc(Br)c2cc1C(=O)NCCc1ccccc1 | 0.0907 | 
Clc1ccccc1SCc1nc2ccccc2[nH]1 | -2.24 | 
